The target of assay [1] is Lysosomal acid glucosylceramidase (Homo sapiens) (UniProt P04062). Briefly: Glucocerebrosidase-p2 (AID 348; in the data active = potency below about 10 µM; note: potency is the fitted concentration of half-maximal effect). The settings on record: purified GBA, blue fluorogenic substrate, 40 min. The gist of the method: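 Compounds titrated from 0.6 nM upwards against 0.2 nM enzyme in pH 5.9 citric acid/KH2PO4, taurocholate, tween-20; blue fluorogenic substrate 80 uM, 40 min room temperature, stopped and read Ex 365/Em 440 for AC50.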
Chain of Lysosomal acid glucosylceramidase (Homo sapiens) (P04062 whole entry, looked up): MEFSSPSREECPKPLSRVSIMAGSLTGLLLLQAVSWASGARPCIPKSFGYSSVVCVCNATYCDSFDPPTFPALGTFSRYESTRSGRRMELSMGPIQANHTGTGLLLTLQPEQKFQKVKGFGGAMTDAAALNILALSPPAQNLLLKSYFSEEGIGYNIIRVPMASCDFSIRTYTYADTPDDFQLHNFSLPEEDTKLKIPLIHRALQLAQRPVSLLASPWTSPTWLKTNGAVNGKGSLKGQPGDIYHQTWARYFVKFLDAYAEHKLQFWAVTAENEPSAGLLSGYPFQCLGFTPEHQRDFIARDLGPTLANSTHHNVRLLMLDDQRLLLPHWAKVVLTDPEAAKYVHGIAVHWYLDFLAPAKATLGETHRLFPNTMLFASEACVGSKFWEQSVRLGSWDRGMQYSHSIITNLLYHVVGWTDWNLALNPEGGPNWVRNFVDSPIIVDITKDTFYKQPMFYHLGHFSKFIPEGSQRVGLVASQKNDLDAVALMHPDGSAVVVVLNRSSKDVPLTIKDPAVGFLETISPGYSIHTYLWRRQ

A short description of assay [2]: AP1 Signaling Pathway (AID 357). Note: % is set by controls: 0 for no effect and ±100 for the full control effect. The settings on record: ME-180 AP-1-bla reporter, EGF-induced, beta-lactamase ratio, 5 h; at 7.69 µM (top of the series) unless noted. The gist of the method: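 AP-1-bla ME-180 cells with beta-lactamase reporter under AP-1 response element, stimulated with EC50 EGF; compounds titrated, 5 hours at 37 degrees Celsius. CCF4 read at 460/530 nm ratio; positive and negative modulators judged by AC50.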

Assay [3] has as its target Cytochrome P450 1A2 (Homo sapiens) (UniProt P05177). Briefly: p450-cyp1a2 (AID 410; calls by dose curve; note: potency is the fitted concentration of half-maximal effect). As to conditions: recombinant CYP1A2, luciferin-ME demethylation, luminescence; series mostly up to 11.4 µM. The gist of the method: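 Luminescent readout of luciferin formed from Luciferin-ME by human CYP1A2; data normalized against complete inhibition by 57 uM furafylline. Enzyme 20nM, substrate 100uM at Km, 100mM KPO4 buffer, 60 min reaction at room temperature.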

The nature of assay [4]: NFAT Signaling Pathway (AID 444).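 Note: carbachol stimulus at about its EC50 of 1 µM final; % is set by controls: 0 for no effect and ±100 for the full control effect.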 As to conditions: Jurkat NFAT-bla M1, carbachol, beta-lactamase ratio, 5 h; at 7.69 µM (top of the series) unless noted. The gist of the method:
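Jurkat cells carrying an NFAT-driven β-lactamase reporter and co-transfected muscarinic M1 receptor were treated with compound plus carbachol (1 uM final, an EC50 level) for 5 h at 37 °C. CCF4 loading followed for 1 h at RT; 460/530 nm ratio gave %activity.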

Assay [5] is described as follows: Stat Signaling Pathway (AID 446).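 Note: ME-180 cervical cancer cells given 40 pM IL-6 alongside compound; SIE-controlled beta-lactamase reporter measured as 460/530 nm FRET emission ratio; % is set by controls: 0 for no effect and ±100 for the full control effect.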 The settings on record: ME-180 SIE beta-lactamase reporter, IL-6 stimulated, 5 h; at 7.69 µM (top of the series) unless noted. The gist of the method:
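Reporter line: ME-180 cervical carcinoma, SIE-beta-lactamase. Treatment: compound with 40 pM IL-6, 5 hrs, 37 C, in low-serum OPTI-MEM with 10 mM HEPES pH 7.3. Detection: 460/530 nm fluorescence.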

The target in assay [6] is Glucocorticoid receptor (Homo sapiens) (UniProt P04150). Put plainly: GR-GFP Redistribution (AID 450;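 active = compounds whose dose series gives a full or clear partial fitted curve of increased nuclear translocation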; note: potency is the fitted concentration of half-maximal effect). As to conditions: U2OS GR-GFP nuclear translocation, laser cytometry, 2 h.
Chain of Glucocorticoid receptor (Homo sapiens) (P04150 whole entry, looked up, the tested form may be a part): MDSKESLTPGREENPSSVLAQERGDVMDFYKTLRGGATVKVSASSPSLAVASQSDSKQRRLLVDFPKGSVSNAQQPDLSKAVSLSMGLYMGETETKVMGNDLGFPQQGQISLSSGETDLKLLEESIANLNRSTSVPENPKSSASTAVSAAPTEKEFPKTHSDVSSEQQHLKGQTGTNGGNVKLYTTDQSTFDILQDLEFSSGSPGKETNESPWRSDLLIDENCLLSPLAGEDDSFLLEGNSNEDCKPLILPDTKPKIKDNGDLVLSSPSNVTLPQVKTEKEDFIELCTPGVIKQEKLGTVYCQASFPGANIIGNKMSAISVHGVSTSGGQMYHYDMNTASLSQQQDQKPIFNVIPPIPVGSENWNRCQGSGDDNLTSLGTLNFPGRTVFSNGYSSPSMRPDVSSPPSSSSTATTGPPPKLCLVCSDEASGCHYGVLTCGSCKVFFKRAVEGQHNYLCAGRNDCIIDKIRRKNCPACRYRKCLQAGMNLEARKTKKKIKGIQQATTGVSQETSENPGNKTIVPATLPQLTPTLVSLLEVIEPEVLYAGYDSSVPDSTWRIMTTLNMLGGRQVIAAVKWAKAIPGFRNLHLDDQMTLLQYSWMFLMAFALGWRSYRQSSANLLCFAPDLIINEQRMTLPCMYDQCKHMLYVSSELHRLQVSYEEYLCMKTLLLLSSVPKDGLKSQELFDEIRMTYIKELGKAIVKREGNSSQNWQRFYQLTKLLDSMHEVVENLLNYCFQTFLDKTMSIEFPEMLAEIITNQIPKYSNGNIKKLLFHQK
The target is the same in assay [7]. Briefly: GR-EFC Redistribution (AID 451; calls by dose curve; note: potency is the fitted concentration of half-maximal effect). The settings on record: CHO-K1 GR-EFC translocation, beta-gal luminescence, 2 h. The gist of the method: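 CHO-K1 cells stably expressing nuclear-localized β-gal enzyme acceptor and GR fused C-terminally to the enzyme donor fragment; ligand-driven nuclear translocation restores β-gal by complementation. Compounds titrated up to 46 uM final, 2 h at 37 °C; luminescence read.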

For assay [8], the target named is Mitogen-activated protein kinase 10 (Mus musculus) (UniProt Q61831). Put plainly: JNK3 AlphaScreen Assay (AID 530).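 Note: kinase came from lysate of stimulated human HepG2 cells; signal reports phosphorylation of biotinylated GST-cJun 1-79 at Ser73 with 10 µM ATP; % is set by controls: 0 for no effect and ±100 for the full control effect.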 As to conditions: JNK3 lysate, c-Jun phosphorylation; series mostly up to 11.4 µM. The gist of the method: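 Inhibitors reduce antibody binding to phosphorylated biotin-cJun, lowering AlphaScreen luminescence. Lysates from HepG2 cells pre-activated by IL-1beta plus TNF-alpha supplied JNK3; compounds were titrated.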

Assay [9] has as its target 3',5'-cyclic-AMP phosphodiesterase 4B (Homo sapiens) (UniProt Q07343). Put plainly: qHTS Assay for Inhibitors of PDE-IV (AID 607; active = well fitted activation curve with a large enough effect in the main read-out, with a control signal flat, not every such curve was filed as active; note: % of control where 0% means no effect). As to conditions: HEK293 ACTOne CNG channel cells, membrane potential fluorescence; series mostly up to 22.9 µM. The gist of the method: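 Cell-based read-out of cAMP via a modified cyclic nucleotide-gated channel and membrane potential dye (535/590 nm) in HEK293 cells expressing PDE4 endogenously. Compounds tested up to 22.9 uM final; 100 uM RO 20-1724 reference.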
A general note: In qHTS, concentration-response curves come from the screen itself.

Assay [10] concerns the target Cytochrome P450 2C9 (Homo sapiens) (UniProt P11712). Put plainly: qHTS Assay for Inhibitors and Substrates of Cytochrome P450 2C9 (AID 883; active = well fitted curve in the direction sought with a large enough effect; an effect the other way counts as inactive or inconclusive; note: nearly all actives have a fitted effect of over 60% in size; note: potency is the fitted concentration of half-maximal effect). The settings on record: recombinant CYP2C9, luciferin-H luminescence, 60 min; series mostly up to 11.4 µM. The gist of the method: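 A luminogenic readout tracked human CYP2C9 (10nM) converting deoxyluciferin (100uM, at KM) in 25mM KPO4 during 60 min at 37C with regenerated NADPH. Values normalized to 57uM sulphaphenazole as complete inhibition.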

The target in assay [11] is Cytochrome P450 3A4 (Homo sapiens) (UniProt P08684). Put plainly: qHTS Assay for Inhibitors and Substrates of Cytochrome P450 3A4 (AID 884; active = well fitted curve in the direction sought with a large enough effect; an effect the other way counts as inactive or inconclusive; note: potency is the fitted concentration of half-maximal effect; nearly all actives have a fitted effect of over 50% in size). The settings on record: recombinant CYP3A4, Luciferin-PPXE luminescence; series mostly up to 57.1 µM. The gist of the method:
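20 nM human CYP3A4 with 25 uM Luciferin-PPXE (at KM) in 200 mM KPO4, preincubated 10 min with compound; NADPH regeneration started a 60 min RT reaction. Luciferin detected by luminescence, normalized to 57 uM ketoconazole as full inhibition.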

Assay [12] shares this target. Put plainly: qHTS Assay for Activators of Cytochrome P450 3A4 (AID 885; active = well fitted curve in the direction sought with a large enough effect; an effect the other way counts as inactive or inconclusive; note: nearly all actives have a fitted effect of over 65% in size). As to conditions: recombinant CYP3A4, Luciferin-PPXE luminescence, 60 min; series mostly up to 11.4 µM. The gist of the method:
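Signal was normalized against complete inhibition by 57 uM ketoconazole. The reaction used 20nM CYP3A4 with 25uM Luciferin-PPXE, 10-min compound preincubation and a 60-min NADPH-supported step at RT.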

Assay [13] deals with Cytochrome P450 2C19 (Homo sapiens) (UniProt P33261). Put plainly: qHTS Assay for Inhibitors and Substrates of Cytochrome P450 2C19 (AID 899; active = well fitted curve in the direction sought with a large enough effect; an effect the other way counts as inactive or inconclusive; note: potency is the fitted concentration of half-maximal effect; nearly all actives have a fitted effect of over 60% in size). The settings on record: recombinant CYP2C19, luciferin-H EGE luminescence; series mostly up to 11.4 µM. The gist of the method:
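NADPH-dependent conversion of Luciferin-H EGE (10uM, at KM) by 5nM enzyme in 50mM KPO4, 60 min at 37C following 10 min compound preincubation. Stopped with luciferin detection buffer; luminescence read after 20 min.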

Assay [14] deals with Cytochrome P450 2D6 (Homo sapiens) (UniProt P10635). Put plainly: qHTS Assay for Inhibitors and Substrates of Cytochrome P450 2D6 (AID 891; active = well fitted curve in the direction sought with a large enough effect; an effect the other way counts as inactive or inconclusive; note: potency is the fitted concentration of half-maximal effect; nearly all actives have a fitted effect of over 60% in size). The settings on record: recombinant CYP2D6, luciferin-ME EGE luminescence; series mostly up to 11.4 µM. The gist of the method: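 Human CYP2D6 (5 nM) with 30 uM Luciferin-ME EGE (at Km) in 100 mM KPO4, compound preincubated 10 min, then NADPH regeneration system for 60 min at room temperature. Luciferin read by luminescence; normalized to 1.43 uM quinidine.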
Chain of Cytochrome P450 2D6 (Homo sapiens) (P10635 whole entry, looked up): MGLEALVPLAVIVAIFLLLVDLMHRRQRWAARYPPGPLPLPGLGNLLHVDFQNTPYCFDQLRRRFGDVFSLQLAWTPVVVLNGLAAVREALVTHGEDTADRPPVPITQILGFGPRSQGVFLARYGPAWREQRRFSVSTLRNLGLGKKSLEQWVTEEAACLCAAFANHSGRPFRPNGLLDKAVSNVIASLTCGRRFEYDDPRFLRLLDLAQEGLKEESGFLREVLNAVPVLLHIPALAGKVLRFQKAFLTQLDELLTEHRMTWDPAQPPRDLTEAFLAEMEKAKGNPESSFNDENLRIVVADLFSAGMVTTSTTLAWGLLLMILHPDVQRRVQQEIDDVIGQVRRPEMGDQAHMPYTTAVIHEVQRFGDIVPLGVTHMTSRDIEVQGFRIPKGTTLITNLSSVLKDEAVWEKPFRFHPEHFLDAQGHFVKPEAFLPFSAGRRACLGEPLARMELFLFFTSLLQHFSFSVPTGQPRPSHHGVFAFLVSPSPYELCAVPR

This is an account of results in PubChem BioAssay (NCATS).

A number with no mark means an inactive call. Results filed as inconclusive are left out. The source made the active and inactive calls. Unless noted, calls come from the whole dose curve; as a rule, active = well fitted curve in either direction with a large enough effect (not every such curve was filed as active); inconclusive = small, poorly fitted or top-dose-only effect, or another doubt; inactive = flat fitted curve, though single readings scatter. Where only a bound is given, the exact number is not on record here.

Chain of 3',5'-cyclic-AMP phosphodiesterase 4B (Homo sapiens) (Q07343 whole entry, looked up): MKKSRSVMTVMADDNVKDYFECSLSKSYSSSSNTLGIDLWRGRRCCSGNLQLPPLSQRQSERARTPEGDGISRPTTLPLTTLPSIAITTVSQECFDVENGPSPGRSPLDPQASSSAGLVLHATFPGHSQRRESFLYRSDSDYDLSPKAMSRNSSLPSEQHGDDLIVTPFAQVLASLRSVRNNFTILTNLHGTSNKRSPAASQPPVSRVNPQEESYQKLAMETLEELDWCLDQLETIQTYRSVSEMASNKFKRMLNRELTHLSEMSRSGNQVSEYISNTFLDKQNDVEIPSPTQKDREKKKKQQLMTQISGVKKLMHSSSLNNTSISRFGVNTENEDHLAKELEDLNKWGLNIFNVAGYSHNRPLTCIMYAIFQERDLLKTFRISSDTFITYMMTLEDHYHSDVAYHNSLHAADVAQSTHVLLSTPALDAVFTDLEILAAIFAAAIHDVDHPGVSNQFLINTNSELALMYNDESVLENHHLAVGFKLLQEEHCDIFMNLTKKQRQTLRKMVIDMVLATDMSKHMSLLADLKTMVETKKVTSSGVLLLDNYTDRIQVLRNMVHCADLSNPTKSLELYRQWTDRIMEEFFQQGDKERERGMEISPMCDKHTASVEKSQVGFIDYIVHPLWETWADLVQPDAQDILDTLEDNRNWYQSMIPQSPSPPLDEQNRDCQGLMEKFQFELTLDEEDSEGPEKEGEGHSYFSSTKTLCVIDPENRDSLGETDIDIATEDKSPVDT
Chain of Cytochrome P450 2C9 (Homo sapiens) (P11712 whole entry, looked up): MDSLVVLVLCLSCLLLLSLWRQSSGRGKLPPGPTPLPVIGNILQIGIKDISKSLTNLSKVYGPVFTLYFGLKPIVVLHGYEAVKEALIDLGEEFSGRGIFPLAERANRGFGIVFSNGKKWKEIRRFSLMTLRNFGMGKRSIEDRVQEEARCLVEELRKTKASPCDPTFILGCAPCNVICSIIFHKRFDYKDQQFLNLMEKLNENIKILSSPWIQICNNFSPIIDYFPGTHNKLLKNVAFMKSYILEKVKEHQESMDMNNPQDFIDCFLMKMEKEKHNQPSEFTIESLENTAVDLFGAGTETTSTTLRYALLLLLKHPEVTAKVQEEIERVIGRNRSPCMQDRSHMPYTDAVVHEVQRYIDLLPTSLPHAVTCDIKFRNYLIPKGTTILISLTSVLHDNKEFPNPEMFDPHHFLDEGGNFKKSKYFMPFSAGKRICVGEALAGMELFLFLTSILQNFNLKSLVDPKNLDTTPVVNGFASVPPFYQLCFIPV
Chain of Cytochrome P450 1A2 (Homo sapiens) (P05177 whole entry, looked up): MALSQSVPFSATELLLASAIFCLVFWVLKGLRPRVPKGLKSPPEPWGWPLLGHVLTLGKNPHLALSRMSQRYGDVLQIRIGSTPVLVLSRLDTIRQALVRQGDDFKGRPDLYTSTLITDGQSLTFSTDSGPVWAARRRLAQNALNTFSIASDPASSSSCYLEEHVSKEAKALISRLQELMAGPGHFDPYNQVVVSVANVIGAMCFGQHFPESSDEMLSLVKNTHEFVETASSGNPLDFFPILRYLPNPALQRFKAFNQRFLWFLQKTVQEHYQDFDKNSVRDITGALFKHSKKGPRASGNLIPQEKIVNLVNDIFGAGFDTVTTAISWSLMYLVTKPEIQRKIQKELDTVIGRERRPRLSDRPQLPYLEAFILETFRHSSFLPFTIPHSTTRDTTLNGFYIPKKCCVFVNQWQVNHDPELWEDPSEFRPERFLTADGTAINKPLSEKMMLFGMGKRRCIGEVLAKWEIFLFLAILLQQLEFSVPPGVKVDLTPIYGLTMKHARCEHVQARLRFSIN
Chain of Cytochrome P450 3A4 (Homo sapiens) (P08684 whole entry, looked up): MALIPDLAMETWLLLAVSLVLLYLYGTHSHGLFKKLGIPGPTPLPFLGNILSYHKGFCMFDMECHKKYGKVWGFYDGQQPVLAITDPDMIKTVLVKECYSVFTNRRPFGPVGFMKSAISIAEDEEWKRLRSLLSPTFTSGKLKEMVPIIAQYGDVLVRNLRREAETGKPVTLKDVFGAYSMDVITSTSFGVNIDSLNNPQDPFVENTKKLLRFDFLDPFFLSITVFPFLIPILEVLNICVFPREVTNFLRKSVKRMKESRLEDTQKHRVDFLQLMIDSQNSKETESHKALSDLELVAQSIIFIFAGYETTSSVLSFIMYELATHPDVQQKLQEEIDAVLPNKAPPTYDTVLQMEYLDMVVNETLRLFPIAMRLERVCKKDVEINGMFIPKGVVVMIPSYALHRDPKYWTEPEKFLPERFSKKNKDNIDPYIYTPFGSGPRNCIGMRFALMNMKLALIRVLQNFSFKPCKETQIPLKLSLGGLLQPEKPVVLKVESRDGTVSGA
Chain of Cytochrome P450 2C19 (Homo sapiens) (P33261 whole entry, looked up): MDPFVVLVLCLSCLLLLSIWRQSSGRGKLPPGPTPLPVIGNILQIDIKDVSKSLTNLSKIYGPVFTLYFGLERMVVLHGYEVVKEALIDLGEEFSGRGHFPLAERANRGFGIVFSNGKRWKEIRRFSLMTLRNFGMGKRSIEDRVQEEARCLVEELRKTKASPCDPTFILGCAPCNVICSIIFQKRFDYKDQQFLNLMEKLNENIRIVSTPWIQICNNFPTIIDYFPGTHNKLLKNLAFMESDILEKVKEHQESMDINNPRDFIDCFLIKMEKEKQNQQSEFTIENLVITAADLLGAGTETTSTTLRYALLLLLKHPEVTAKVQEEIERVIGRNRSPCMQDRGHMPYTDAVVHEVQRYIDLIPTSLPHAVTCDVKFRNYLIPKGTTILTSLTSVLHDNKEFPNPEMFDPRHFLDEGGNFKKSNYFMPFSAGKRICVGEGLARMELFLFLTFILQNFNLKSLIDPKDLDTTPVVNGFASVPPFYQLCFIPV

For `CC(C)(C)c1cc2c(O)c(c1)Cc1cc(C(C)(C)C)cc(c1O)Cc1cc(C(C)(C)C)cc(c1O)Cc1cc(C(C)(C)C)cc(c1O)Cc1cc(C(C)(C)C)cc(c1O)Cc1cc(C(C)(C)C)cc(c1O)Cc1cc(C(C)(C)C)cc(c1O)Cc1cc(C(C)(C)C)cc(c1O)C2`, the Potency in [1] is more than 11.4 µM; in assay [6], more than 46 µM; in [7], more than 9.22 µM. The activity change, negative = inhibition in [2] is 6.61%; in assay [4] it was -14.8%. In addition, the Potency entry in assay [3], in [8] and in assay [9] was “inactive” each time. Moreover, the activity, negative = inhibition in assay [5] was -5.63%.
Take `Oc1ccc2ccccc2c1C=NCc1c(O)ccc2ccccc12`: the Potency in assay [1] was more than 11.4 µM; in [3], 1.58 µM (active); in assay [6], more than 46 µM; in assay [7], more than 9.22 µM. Moreover, the activity change, negative = inhibition in assay [2] was -5.07%; in assay [4], 12.6%. In assay [5], the activity, negative = inhibition is -21.2%. In addition, the Potency entry in assay [8] and in [9] was “inactive” throughout.
In the case of `COc1ccc([C@@H](Nc2ncccn2)c2cc3c(cc2O)OCO3)cc1`, the Potency was more than 11.4 µM in assay [1]; more than 46 µM in [6]; more than 9.22 µM in [7]; 3.16 µM (active) in [10]; 2.51 µM (active) in assay [11]; 0.316 µM (active) in assay [13]. In addition, the activity change, negative = inhibition in assay [2] is -6.22%; in [3], -14.3% [at 2.29 µM]; in assay [4], 17.5%. In addition, in assay [5], the activity, negative = inhibition was -1.19%. Further, the Potency result in assay [8], in [9] and in [12] was “inactive” in each case.
As for `NCCSC[C@H](N)C(=O)O`, the Potency was more than 11.4 µM in [1], more than 46 µM in [6] and more than 9.22 µM in assay [7]. The activity change, negative = inhibition in [2] is -5.07%; in [4], 6.39%. Besides, the Potency result in assay [3], in [8], in assay [9] and in [10] was “inactive” in each case. Moreover, the activity, negative = inhibition in [5] was 6.75%.
As for `N[C@@H](Cc1ncccn1)C(=O)O`, the Potency in assay [1] is more than 11.4 µM; in assay [6] it was more than 46 µM; in assay [7], more than 9.22 µM. Further, the figures for the activity change, negative = inhibition in assay [2] and in assay [4] were -0.104% and 3.63%, respectively. In addition, the Potency result in [3], in assay [8], in [9] and in assay [10] was “inactive” each time. For the same molecule, the activity, negative = inhibition in assay [5] was 3.82%.
Turning to `NNC(=O)CCc1ccc2ccc3ccccc3c2c1`, the Potency in assay [1] is more than 11.4 µM; in assay [3] it was 0.0316 µM (active); in assay [6], more than 46 µM; in assay [7], more than 9.22 µM; in assay [10] it was 1.58 µM (active); in [11] it was 0.398 µM (active). The Potency was 1.58 µM (active) in assay [14] and 0.251 µM (active) in assay [13]. Besides, the activity change, negative = inhibition in assay [2] is -3.44%; in assay [4], 13.8%. In assay [5], the activity, negative = inhibition is -11%. For the same molecule, the Potency result in assay [8], in assay [9] and in assay [12] was “inactive” in each case.
In the case of `NS(=O)(=O)c1cc(Br)c(N=Nc2ccc(O)c3ncccc23)c(Br)c1`, the Potency in [1] is more than 11.4 µM; in [3], 1.26 µM (active); in assay [6], more than 46 µM; in [7], more than 9.22 µM. Moreover, the activity change, negative = inhibition in assay [2] was -0.828%; in assay [4], 10.5%. In addition, the activity, negative = inhibition in [5] is 21.9%. The Potency entry in assay [8], in [9] and in [10] was “inactive” throughout.
